{
  "source": "PubChem BioAssay (Tox21)",
  "note": "“And” between values parts separate entries of the source, which are not always exact repeats. Equal values may be shown once. Records with an inconclusive call do not appear. Entries that show only a call come without a potency. The source made the active and inactive calls. Calls come from the whole dose curve; as a rule, active = well fitted curve in the direction sought with a large enough effect in the repeat runs; inconclusive = weak or mixed curves; inactive = no such curve, though single readings can be large; an effect the other way counts as inactive or inconclusive.",
  "data": [
    {"assay": "qHTS assay for small molecule disruptors of the mitochondrial membrane potential (AID 720635); note: potency is the fitted concentration of half-maximal effect", "conditions": "HepG2 mitochondrial membrane potential, Mito-MPS dye ratio; series mostly up to 83.2 µM", "in_short": "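HepG2 cells exposed to compound 1 hr at 37C, then Mito-MPS dye 30 min. Ratio read of aggregate (540/590 nm) versus monomer (490/535 nm) fluorescence.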", "values": [
      {"smiles": "Oc1ccc(Cl)c2c1CCC2", "Potency": "24.8 µM (active)"},
      {"smiles": "O=c1[nH]c(=O)n([C@H]2C[C@H](O)[C@@H](CO)O2)cc1/C=C/Br", "Potency": "inactive"},
      {"smiles": "Nc1nc(/C(=C/CC(=O)O)C(=O)N[C@@H]2C(=O)N3C(C(=O)O)=CCS[C@H]23)cs1", "Potency": "inactive"},
      {"smiles": "SC1CCCCC1", "Potency": "50.5 µM (active)"},
      {"smiles": "C[C@H](Cc1ccc(O)c(O)c1)[C@@H](C)Cc1ccc(O)c(O)c1", "Potency": "13.3 µM (active)"},
      {"smiles": "COc1cccc2c1[C@@H]1CN(CCCCn3c(=O)[nH]c4c(sc5ncc(-c6ccccc6)nc54)c3=O)C[C@@H]1CO2", "Potency": "13.3 µM (active)"},
      {"smiles": "CON=C1C[C@]2(C[C@@H]3C[C@@H](C/C=C(\\C)C[C@@H](C)/C=C/C=C4\\CO[C@@H]5[C@H](O)C(C)=C[C@@H](C(=O)O3)[C@]45O)O2)O[C@H](/C(C)=C/C(C)C)[C@H]1C", "Potency": "13.3 µM (active)"},
      {"smiles": "CC(C)[N+]1(C)[C@@H]2CC[C@H]1CC(OC(=O)C(CO)c1ccccc1)C2", "note": "(some centres undefined)", "Potency": "inactive"},
      {"smiles": "CC(C)Cc1ccc([C@H](C)C(=O)O)cc1", "Potency": "inactive"},
      {"smiles": "Cc1ccc(C(C)(C)c2ccc(C)cc2)cc1", "Potency": "inactive"},
      {"smiles": "Nc1c(CC(=O)O)cccc1C(=O)c1ccccc1", "Potency": "inactive"},
      {"smiles": "CC(=O)NC[C@H]1CN(c2ccc(N3CCOCC3)c(F)c2)C(=O)O1", "Potency": "inactive"},
      {"smiles": "CCCCCCCCCCCCN1CCCC1=O", "Potency": "68.6 µM (active)"},
      {"smiles": "O=C(O)COc1ccc(C(=O)c2cccs2)c(Cl)c1Cl", "Potency": "inactive"},
      {"smiles": "O=C1CCC(c2ccc(-n3ccnc3)cc2)=NN1", "Potency": "inactive"},
      {"smiles": "O=[N+]([O-])c1ccc(O)c2ncccc12", "Potency": "6.68 µM (active)"},
      {"smiles": "CC(C)C[C@H](NC(=O)[C@@H](COC(C)(C)C)NC(=O)[C@H](Cc1ccc(O)cc1)NC(=O)[C@H](CO)NC(=O)[C@H](Cc1c[nH]c2ccccc12)NC(=O)[C@H](Cc1cnc[nH]1)NC(=O)[C@@H]1CCC(=O)N1)C(=O)N[C@@H](CCCN=C(N)N)C(=O)N1CCC[C@H]1C(=O)NNC(N)=O", "Potency": "inactive"},
      {"smiles": "CC[C@@H](C(=O)[C@@H](C)[C@@H](O)[C@H](C)CCc1ccc(C)c(O)c1C(=O)O)[C@H]1O[C@](CC)([C@H]2CC[C@](O)(CC)[C@H](C)O2)C[C@@H]1C", "Potency": "1.06 µM (active)"},
      {"smiles": "CCCCC/C=C\\C=C\\C(=O)OCC", "Potency": "71.5 µM (active)"},
      {"smiles": "CCCn1c(=O)[nH]c(=O)c2[nH]cnc21", "Potency": "inactive"},
      {"smiles": "CO[C@H]1C[C@@H]2CC[C@@H](C)[C@@](O)(O2)C(=O)C(=O)N2CCCC[C@H]2C(=O)O[C@H]([C@H](C)C[C@@H]2CC[C@@H](O)[C@H](OC)C2)CC(=O)[C@H](C)C=C(C)[C@@H](O)[C@@H](OC)C(=O)[C@H](C)C[C@H](C)/C=C/C=CC=C1C", "Potency": "17.6 µM (active) and 19.7 µM (active)"},
      {"smiles": "CC(=O)OCC(=O)[C@@]1(O)CC[C@H]2[C@@H]3CCC4=CC(=O)CC[C@]4(C)C3=CC[C@@]21C", "Potency": "inactive"},
      {"smiles": "O=C(O)c1ccc(NC2OC[C@@H](O)[C@H](O)[C@H]2O)cc1", "note": "(some centres undefined)", "Potency": "inactive"},
      {"smiles": "O=C1CCCCCCCCCCCCCC1", "Potency": "48.6 µM (active)"},
      {"smiles": "C/C(=C(/CCO)SSCC1CCCO1)N(C=O)Cc1cnc(C)nc1N", "note": "(centres undefined)", "Potency": "inactive"},
      {"smiles": "CN(Cc1ccccc1)Cc1ccccc1", "Potency": "inactive"},
      {"smiles": "CCCCCCCC[N+](C)(C)CCCCCCCC", "Potency": "21.1 µM (active) and 23.7 µM (active)"},
      {"smiles": "CO[C@H](C(=O)[C@@H](O)[C@@H](C)O)C1Cc2cc3cc(O[C@H]4C[C@@H](O[C@H]5C[C@@H](O)[C@H](O)[C@@H](C)O5)[C@@H](O)[C@@H](C)O4)c(C)c(O)c3c(O)c2C(=O)[C@H]1O[C@H]1C[C@@H](O[C@H]2C[C@@H](O[C@H]3C[C@](C)(O)[C@H](O)[C@@H](C)O3)[C@H](O)[C@@H](C)O2)[C@H](O)[C@@H](C)O1", "note": "(some centres undefined)", "Potency": "27.8 µM (active)"},
      {"smiles": "CC(C)(O/N=C(\\C(=O)N[C@@H]1C(=O)N2C(C(=O)[O-])=C(C[n+]3ccccc3)CS[C@H]12)c1csc(N)n1)C(=O)O", "Potency": "inactive"},
      {"smiles": "Cc1cccc(C)c1NC(=O)C1CCCCN1C", "note": "(centres undefined)", "Potency": "inactive"},
      {"smiles": "C[C@@H]1O[C@@H]1P(=O)(O)O", "Potency": "inactive"},
      {"smiles": "c1ccc2c(c1)OCC(CN1CCCCC1)O2", "note": "(centres undefined)", "Potency": "inactive"},
      {"smiles": "C=C1C(=C/C=C2\\CCC[C@]3(C)[C@@H]([C@H](C)CCCC(C)C)CC[C@@H]23)C[C@@H](O)C[C@@H]1O", "Potency": "29.8 µM (active)"},
      {"smiles": "N=C(N)n1cccn1", "Potency": "inactive"},
      {"smiles": "CCCC(CCC)C(=O)OC1C[C@H]2CC[C@@H](C1)[N+]2(C)C", "note": "(some centres undefined)", "Potency": "inactive"},
      {"smiles": "C[N+](C)(C)CCOP(=O)(O)OP(=O)([O-])OC[C@H]1O[C@@H](n2ccc(N)nc2=O)[C@H](O)[C@@H]1O", "Potency": "inactive"},
      {"smiles": "CN(C)CCC(O)(c1ccccc1)c1ccccc1Cl", "note": "(centres undefined)", "Potency": "inactive"}
    ]},
    {"assay": "qHTS assay to test for compound auto fluorescence at 590 nm (red) in HepG2 cells (AID 720674)", "conditions": "HepG2 autofluorescence, red 540/590 nm, 1 h; series mostly up to 46 µM", "in_short": "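HepG2 cells, 2,000 per well in MEM with 10% FBS, attached overnight at 37 C, then got 23 nL compound or DMSO. After 1 hr at 37 C, 5% CO2, red fluorescence was read at 540/590 nm against Rose Bengal sodium as reference.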", "values": [
      {"smiles": "Oc1ccc(Cl)c2c1CCC2", "outcome": "inactive"},
      {"smiles": "O=c1[nH]c(=O)n([C@H]2C[C@H](O)[C@@H](CO)O2)cc1/C=C/Br", "outcome": "inactive"},
      {"smiles": "Nc1nc(/C(=C/CC(=O)O)C(=O)N[C@@H]2C(=O)N3C(C(=O)O)=CCS[C@H]23)cs1", "outcome": "inactive"},
      {"smiles": "SC1CCCCC1", "outcome": "inactive"},
      {"smiles": "C[C@H](Cc1ccc(O)c(O)c1)[C@@H](C)Cc1ccc(O)c(O)c1", "outcome": "inactive"},
      {"smiles": "COc1cccc2c1[C@@H]1CN(CCCCn3c(=O)[nH]c4c(sc5ncc(-c6ccccc6)nc54)c3=O)C[C@@H]1CO2", "outcome": "inactive"},
      {"smiles": "CON=C1C[C@]2(C[C@@H]3C[C@@H](C/C=C(\\C)C[C@@H](C)/C=C/C=C4\\CO[C@@H]5[C@H](O)C(C)=C[C@@H](C(=O)O3)[C@]45O)O2)O[C@H](/C(C)=C/C(C)C)[C@H]1C", "outcome": "inactive"},
      {"smiles": "CC(C)[N+]1(C)[C@@H]2CC[C@H]1CC(OC(=O)C(CO)c1ccccc1)C2", "note": "(some centres undefined)", "outcome": "inactive"},
      {"smiles": "CC(C)Cc1ccc([C@H](C)C(=O)O)cc1", "outcome": "inactive"},
      {"smiles": "Cc1ccc(C(C)(C)c2ccc(C)cc2)cc1", "outcome": "inactive"},
      {"smiles": "Nc1c(CC(=O)O)cccc1C(=O)c1ccccc1", "outcome": "inactive"},
      {"smiles": "CC(=O)NC[C@H]1CN(c2ccc(N3CCOCC3)c(F)c2)C(=O)O1", "outcome": "inactive"},
      {"smiles": "CCCCCCCCCCCCN1CCCC1=O", "outcome": "inactive"},
      {"smiles": "O=C(O)COc1ccc(C(=O)c2cccs2)c(Cl)c1Cl", "outcome": "inactive"},
      {"smiles": "O=C1CCC(c2ccc(-n3ccnc3)cc2)=NN1", "outcome": "inactive"},
      {"smiles": "O=[N+]([O-])c1ccc(O)c2ncccc12", "outcome": "inactive"},
      {"smiles": "CC(C)C[C@H](NC(=O)[C@@H](COC(C)(C)C)NC(=O)[C@H](Cc1ccc(O)cc1)NC(=O)[C@H](CO)NC(=O)[C@H](Cc1c[nH]c2ccccc12)NC(=O)[C@H](Cc1cnc[nH]1)NC(=O)[C@@H]1CCC(=O)N1)C(=O)N[C@@H](CCCN=C(N)N)C(=O)N1CCC[C@H]1C(=O)NNC(N)=O", "outcome": "inactive"},
      {"smiles": "CC[C@@H](C(=O)[C@@H](C)[C@@H](O)[C@H](C)CCc1ccc(C)c(O)c1C(=O)O)[C@H]1O[C@](CC)([C@H]2CC[C@](O)(CC)[C@H](C)O2)C[C@@H]1C", "outcome": "inactive"},
      {"smiles": "CCCCC/C=C\\C=C\\C(=O)OCC", "outcome": "inactive"},
      {"smiles": "CCCn1c(=O)[nH]c(=O)c2[nH]cnc21", "outcome": "inactive"},
      {"smiles": "CO[C@H]1C[C@@H]2CC[C@@H](C)[C@@](O)(O2)C(=O)C(=O)N2CCCC[C@H]2C(=O)O[C@H]([C@H](C)C[C@@H]2CC[C@@H](O)[C@H](OC)C2)CC(=O)[C@H](C)C=C(C)[C@@H](O)[C@@H](OC)C(=O)[C@H](C)C[C@H](C)/C=C/C=CC=C1C", "outcome": "inactive"},
      {"smiles": "CC(=O)OCC(=O)[C@@]1(O)CC[C@H]2[C@@H]3CCC4=CC(=O)CC[C@]4(C)C3=CC[C@@]21C", "outcome": "inactive"},
      {"smiles": "O=C(O)c1ccc(NC2OC[C@@H](O)[C@H](O)[C@H]2O)cc1", "note": "(some centres undefined)", "outcome": "inactive"},
      {"smiles": "O=C1CCCCCCCCCCCCCC1", "outcome": "inactive"},
      {"smiles": "C/C(=C(/CCO)SSCC1CCCO1)N(C=O)Cc1cnc(C)nc1N", "note": "(centres undefined)", "outcome": "inactive"},
      {"smiles": "CN(Cc1ccccc1)Cc1ccccc1", "outcome": "inactive"},
      {"smiles": "CCCCCCCC[N+](C)(C)CCCCCCCC", "outcome": "inactive"},
      {"smiles": "CO[C@H](C(=O)[C@@H](O)[C@@H](C)O)C1Cc2cc3cc(O[C@H]4C[C@@H](O[C@H]5C[C@@H](O)[C@H](O)[C@@H](C)O5)[C@@H](O)[C@@H](C)O4)c(C)c(O)c3c(O)c2C(=O)[C@H]1O[C@H]1C[C@@H](O[C@H]2C[C@@H](O[C@H]3C[C@](C)(O)[C@H](O)[C@@H](C)O3)[C@H](O)[C@@H](C)O2)[C@H](O)[C@@H](C)O1", "note": "(some centres undefined)", "outcome": "inactive"},
      {"smiles": "CC(C)(O/N=C(\\C(=O)N[C@@H]1C(=O)N2C(C(=O)[O-])=C(C[n+]3ccccc3)CS[C@H]12)c1csc(N)n1)C(=O)O", "outcome": "inactive"},
      {"smiles": "Cc1cccc(C)c1NC(=O)C1CCCCN1C", "note": "(centres undefined)", "outcome": "inactive"},
      {"smiles": "C[C@@H]1O[C@@H]1P(=O)(O)O", "outcome": "inactive"},
      {"smiles": "c1ccc2c(c1)OCC(CN1CCCCC1)O2", "note": "(centres undefined)", "outcome": "inactive"},
      {"smiles": "C=C1C(=C/C=C2\\CCC[C@]3(C)[C@@H]([C@H](C)CCCC(C)C)CC[C@@H]23)C[C@@H](O)C[C@@H]1O", "outcome": "inactive"},
      {"smiles": "N=C(N)n1cccn1", "outcome": "inactive"},
      {"smiles": "CCCC(CCC)C(=O)OC1C[C@H]2CC[C@@H](C1)[N+]2(C)C", "note": "(some centres undefined)", "outcome": "inactive"},
      {"smiles": "C[N+](C)(C)CCOP(=O)(O)OP(=O)([O-])OC[C@H]1O[C@@H](n2ccc(N)nc2=O)[C@H](O)[C@@H]1O", "outcome": "inactive"},
      {"smiles": "CN(C)CCC(O)(c1ccccc1)c1ccccc1Cl", "note": "(centres undefined)", "outcome": "inactive"}
    ]}
  ]
}
